Test results from PubChem BioAssay AID1159580 (chemical genetic matrix, 2015).
The whole screen tested about 5,500 compounds, of which about 2,000 (36%) were called active. Roughly 18% stayed inconclusive and do not appear here. No stated cut-off is given here; in the data, active means normalized growth mostly below about 0.91 (no sharp cut-off); inconclusive means no clear call, values can overlap the other calls; inactive means mostly above about 0.92. The list shows a part of the results.

Assay: chemical genetic growth profiling, strain panel (AID 1159580);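 further: tested at 20 µM; growth read once vehicle control cultures reached saturation at 30 °C; 1 = growth at the plate median or of vehicle wells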
Conditions: S. cerevisiae deletion strains, growth OD

Measured: normalized growth

CC(=O)O[C@@H]1CC2C(C)(C)[C@@H](O)CC[C@]2(C)C2CC[C@@]3(C)[C@H](c4ccoc4)OC(=O)[C@H]4O[C@]43[C@@]21C (some centres not stated)
active: locus YBR021W, strain FUR4, stronger effect = lower value 0.823
inactive: locus YAL021C, strain ccr4, stronger effect = lower value 1.02 | locus YAL026C, strain drs2, stronger effect = lower value 0.989 | locus YAL030W, strain snc1, stronger effect = lower value 0.996 | locus YBL061C, strain skt5, stronger effect = lower value 0.984 | locus YBR009C, strain hhf1, stronger effect = lower value 1 | locus YBR023C, strain chs3, stronger effect = lower value 0.991 | locus YBR171W, strain sec66, stronger effect = lower value 0.993 | locus YBR229C, strain ROT2, stronger effect = lower value 1.01 | locus YBR231C, strain swc5, stronger effect = lower value 0.995 | locus YBR279W, strain paf1, stronger effect = lower value 0.998 | locus YCL011C, strain gbp2, stronger effect = lower value 0.985 | locus YCL016C, strain dcc1, stronger effect = lower value 0.995 | locus YCL029C, strain bik1, stronger effect = lower value 0.997 | locus YCL061C, strain MRC1, stronger effect = lower value 0.994 | locus YCL069W, strain vba3, stronger effect = lower value 0.988 | locus YCR088W, strain abp1, stronger effect = lower value 0.988 | locus YDL005C, strain med2, stronger effect = lower value 0.988 | locus YDL035C, strain GPR1, stronger effect = lower value 0.967 | locus YDL040C, strain nat1, stronger effect = lower value 0.986 | locus YDL074C, strain BRE1, stronger effect = lower value 0.947 | locus YDL101C, strain DUN1, stronger effect = lower value 1.02 | locus YDL134C, strain PPH21, stronger effect = lower value 1 | locus YDL185W, strain tfp1, stronger effect = lower value 1 | locus YDL192W, strain arf1, stronger effect = lower value 0.964 | locus YDR001C, strain nth1, stronger effect = lower value 0.996 | locus YDR069C, strain doa4, stronger effect = lower value 1.01 | locus YDR101C, strain arx1, stronger effect = lower value 0.973 | locus YDR137W, strain rgp1, stronger effect = lower value 0.986 | locus YDR159W, strain sac3, stronger effect = lower value 0.964 | locus YDR162C, strain NBP2, stronger effect = lower value 0.987 | locus YDR195W, strain ref2 0.981 | locus YDR297W, strain sur2, stronger effect = lower value 1.01 | locus YDR318W, strain mcm21, stronger effect = lower value 0.99 | locus YDR334W, strain swr1, stronger effect = lower value 1.01 | locus YDR335W, strain msn5, stronger effect = lower value 0.995 | locus YDR388W, stronger effect = lower value 1.02 | locus YDR392W, strain spt3, stronger effect = lower value 0.968 | locus YDR502C, strain sam2, stronger effect = lower value 1 | locus YEL003W, strain gim4, stronger effect = lower value 0.987 | locus YEL037C, strain rad23, stronger effect = lower value 0.995 | locus YEL061C, strain CIN8 (second series), stronger effect = lower value 0.992 | locus YEL061C, strain CIN8, stronger effect = lower value 1 | locus YER015W, strain faa2, stronger effect = lower value 0.996 | locus YER016W, strain bim1, stronger effect = lower value 0.989 | locus YER110C, stronger effect = lower value 1.02 | locus YER111C, strain swi4, stronger effect = lower value 0.98 | locus YER155C, strain BEM2 (second series), stronger effect = lower value 1.01 | locus YER155C, strain BEM2, stronger effect = lower value 1.02 | locus YER167W, strain BCK2, stronger effect = lower value 0.996 | locus YFR010W, strain ubp6, stronger effect = lower value 0.993 | locus YGL078C, strain dbp3, stronger effect = lower value 1.02 | locus YGL086W, strain mad1, stronger effect = lower value 0.998 | locus YGL167C, strain pmr1, stronger effect = lower value 0.998 | locus YGL173C, strain kem1, stronger effect = lower value 0.998 | locus YGL227W, strain vid30, stronger effect = lower value 0.989 | locus YGL240W, strain doc1, stronger effect = lower value 0.966 | locus YGL248W, strain PDE1, stronger effect = lower value 1.01 | locus YGL253W, strain hxk2, stronger effect = lower value 0.95 | locus YGR135W, strain pre9, stronger effect = lower value 1.04 | locus YGR252W, strain gcn5, stronger effect = lower value 0.975 | locus YHR013C, strain ard1, stronger effect = lower value 0.988 | locus YHR027C, strain rpn1, stronger effect = lower value 0.983 | locus YHR030C, strain SLT2, stronger effect = lower value 1.01 | locus YHR079C, strain IRE1 (second series), stronger effect = lower value 1.01 | locus YHR079C, strain IRE1, stronger effect = lower value 1.02 | locus YHR094C, strain hxt1, stronger effect = lower value 1.01 | locus YHR129C, strain ARP1, stronger effect = lower value 1.01 | locus YHR142W, strain chs7, stronger effect = lower value 0.992 | locus YHR200W, strain rpn10, stronger effect = lower value 1.01 | locus YIL066C, strain RNR3, stronger effect = lower value 0.967 | locus YIL073C, strain SPO22, stronger effect = lower value 1.03 | locus YIL125W, strain kgd1, stronger effect = lower value 1.01 | locus YIR030C, strain dcg1, stronger effect = lower value 1 | locus YJL092W, strain hpr5, stronger effect = lower value 0.995 | locus YJL095W, strain BCK1 (second series), stronger effect = lower value 1.01 | locus YJL095W, strain BCK1, stronger effect = lower value 1.01 | locus YJL115W, strain asf1, stronger effect = lower value 0.997 | locus YJL129C, strain trk1, stronger effect = lower value 0.976 | locus YJL134W, strain LCB3, stronger effect = lower value 1.01 | locus YJL154C, strain vps35, stronger effect = lower value 0.994 | locus YJL164C, strain tpk1, stronger effect = lower value 1 | locus YJL166W, strain qcr8, stronger effect = lower value 0.988 | locus YJL168C, strain set2, stronger effect = lower value 1.01 | locus YJL187C, strain SWE1 (second series), stronger effect = lower value 1.02 | locus YJL187C, strain SWE1, stronger effect = lower value 0.991 | locus YJR043C, strain POL32, stronger effect = lower value 0.979 | locus YJR066W, strain TOR1, stronger effect = lower value 0.966 | locus YKL009W, strain mrt4, stronger effect = lower value 0.964 | locus YKL068W, stronger effect = lower value 1.01 | locus YKL085W, strain MDH1 (second series), stronger effect = lower value 1 | locus YKL085W, strain MDH1, stronger effect = lower value 1 | locus YKL160W, strain elf1, stronger effect = lower value 0.997 | locus YKR001C, strain vps1, stronger effect = lower value 1 | locus YKR026C, strain gcn3, stronger effect = lower value 1 | locus YKR091W, strain srl3, stronger effect = lower value 1 | locus YLL001W, strain dnm1, stronger effect = lower value 0.996 | locus YLL026W, stronger effect = lower value 0.997 | locus YLL041C, strain sdh2, stronger effect = lower value 0.997 | locus YLR027C, strain aat2, stronger effect = lower value 0.999 | locus YLR039C, strain RIC1, stronger effect = lower value 0.981 | locus YLR058C, strain SHM2, stronger effect = lower value 1 | locus YLR102C, strain apc9, stronger effect = lower value 1.01 | locus YLR113W, strain HOG1, stronger effect = lower value 0.968 | locus YLR221C, strain rsa3, stronger effect = lower value 0.987 | locus YLR258W, strain gsy2, stronger effect = lower value 1.01 | locus YLR262C, strain YPT6 (second series), stronger effect = lower value 0.967 | locus YLR262C, strain YPT6, stronger effect = lower value 0.974 | locus YLR268W, strain sec22, stronger effect = lower value 0.967 | locus YLR320W, strain mms22, stronger effect = lower value 0.989 | locus YLR330W, strain CHS5, stronger effect = lower value 0.999 | locus YLR342W, strain FKS1, stronger effect = lower value 0.992 | locus YLR357W, strain rsc2, stronger effect = lower value 1.03 | locus YLR370C, strain arc18, stronger effect = lower value 1.01 | locus YLR371W, strain rom2, stronger effect = lower value 1.03 | locus YLR384C, strain iki3, stronger effect = lower value 0.992 | locus YLR418C, strain cdc73, stronger effect = lower value 0.968 | locus YML016C, strain PPZ1, stronger effect = lower value 1.01 | locus YML032C, strain rad52, stronger effect = lower value 0.997 | locus YML120C, strain ndi1, stronger effect = lower value 1 | locus YML124C, strain tub3, stronger effect = lower value 1 | locus YMR058W, strain fet3, stronger effect = lower value 1.01 | locus YMR078C, strain ctf18, stronger effect = lower value 1.01 | locus YMR125W, strain sto1, stronger effect = lower value 1.02 | locus YMR129W, stronger effect = lower value 0.993 | locus YMR205C, strain PFK2, stronger effect = lower value 0.993 | locus YMR223W, strain ubp8, stronger effect = lower value 1.01 | locus YMR231W, strain pep5, stronger effect = lower value 0.959 | locus YMR307W, strain GAS1, stronger effect = lower value 0.953 | locus YNL067W, strain RPL9B, stronger effect = lower value 1.05 | locus YNL071W, strain lat1, stronger effect = lower value 0.993 | locus YNL153C, strain GIM3, stronger effect = lower value 1.04 | locus YNL183C, strain NPR1, stronger effect = lower value 0.976 | locus YNL209W, strain ssb2, stronger effect = lower value 0.992 | locus YNL233W, strain BNI4, stronger effect = lower value 1.01 | locus YNL248C, strain rpa49, stronger effect = lower value 0.995 | locus YNL250W, strain rad50, stronger effect = lower value 1.04 | locus YNL271C, strain bni1, stronger effect = lower value 0.999 | locus YNL298W, strain CLA4, stronger effect = lower value 0.991 | locus YNL307C, strain MCK1, stronger effect = lower value 1.01 | locus YNL322C, strain KRE1 (second series), stronger effect = lower value 0.989 | locus YNR049C, strain mso1, stronger effect = lower value 0.994 | locus YNR052C, strain pop2, stronger effect = lower value 1.02 | locus YOL006C, strain TOP1, stronger effect = lower value 0.891 | locus YOL012C, strain htz1 1.11 | locus YOL147C, strain pex11, stronger effect = lower value 0.996 | locus YOR001W, strain rrp6, stronger effect = lower value 0.981 | locus YOR061W, strain CKA2, stronger effect = lower value 0.985 | locus YOR069W, strain VPS5, stronger effect = lower value 1.01 | locus YOR070C, strain gyp1, stronger effect = lower value 0.988 | locus YOR080W, strain dia2, stronger effect = lower value 0.99 | locus YOR083W, strain WHI5, stronger effect = lower value 1 | locus YOR106W, strain vam3, stronger effect = lower value 0.984 | locus YOR136W, strain idh2, stronger effect = lower value 1 | locus YOR144C, strain elg1, stronger effect = lower value 1 | locus YOR184W, strain ser1, stronger effect = lower value 0.949 | locus YOR231W, strain MKK1, stronger effect = lower value 0.998 | locus YOR265W, strain rbl2, stronger effect = lower value 1 | locus YOR270C, strain vph1, stronger effect = lower value 0.912 | locus YOR290C, strain snf2, stronger effect = lower value 0.978 | locus YOR316C, strain cot1, stronger effect = lower value 1.01 | locus YPL051W, strain arl3, stronger effect = lower value 1.01 | locus YPL078C, strain atp4, stronger effect = lower value 0.991 | locus YPL106C, strain sse1, stronger effect = lower value 1.01 | locus YPL240C, strain hsp82, stronger effect = lower value 0.989 | locus YPL241C, strain CIN2, stronger effect = lower value 1 | locus YPL256C, strain CLN2, stronger effect = lower value 1.06 | locus YPR119W, strain clb2, stronger effect = lower value 1.02 | locus YPR141C, strain kar3, stronger effect = lower value 1.01 | locus YPR163C, strain tif3, stronger effect = lower value 1 | locus YPR167C, strain met16, stronger effect = lower value 1 | strain wtn01, stronger effect = lower value 0.976
